GALC G270D up = galactocerebrosidase G270D activity enhancement, cell-based; P54803; 145M-Twi-hGALC-G270D cells (Twitcher mouse brain line with human GALC G270D), HMU-beta-Gal fluorescence, 48 h; Potency, µM (series often up to 57.5 µM), most hits filed as activators; hit rate 0.1% among 45,000; also: nearly all actives have a fitted effect of over 65% in size
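Mutant human GALC (G270D), stably expressed in a Twitcher mouse brain cell line lacking endogenous GALC, is measured in live-treated cells via 6-hexadecanoylamino-4-methylumbelliferyl-β-galactoside hydrolysis (0.1 mM final, pH 5.2) with fluorescent detection.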
GPR32 ag = activates human resolvin D1 receptor GPR32 | CHO-K1 GPR32 beta-arrestin PathHunter luminescence, 90 min; zero percent set by DMSO-only wells | activation, % at 76.9 µM | hit rate 2.5% among 48,000 | AID 1346428;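 active = activation of at least 60% and not above a set upper limit, about 1 call in 100 departs from these limits; inconclusive = activation of 40% to 60%, or above that upper limit; inactive = activation under 40%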
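Step 1: seed CHO-K1 GPR32 beta-arrestin cells, 2,500/well, overnight at 37 °C. Step 2: add compounds, 90 min at 37 °C. Step 3: detection reagent, 1 h ambient, then luminescence.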
FH mod = Identification of activators of human fumarate hydratase by quantitative high-throughput screening | Fumarate hydratase, mitochondrial (Homo sapiens), P07954 | FH coupled MDH/diaphorase resazurin fluorescence, 15 min | Potency, µM (series often up to 79.9 µM), usual class: inhibitors | hit rate 0.22% among 54,000 | AID 1347055, 2019; also: the screen sought activators but most active calls are inhibition curves; nearly all actives have a fitted effect of over 45% in size
Target sequence (P07954 whole entry, looked up): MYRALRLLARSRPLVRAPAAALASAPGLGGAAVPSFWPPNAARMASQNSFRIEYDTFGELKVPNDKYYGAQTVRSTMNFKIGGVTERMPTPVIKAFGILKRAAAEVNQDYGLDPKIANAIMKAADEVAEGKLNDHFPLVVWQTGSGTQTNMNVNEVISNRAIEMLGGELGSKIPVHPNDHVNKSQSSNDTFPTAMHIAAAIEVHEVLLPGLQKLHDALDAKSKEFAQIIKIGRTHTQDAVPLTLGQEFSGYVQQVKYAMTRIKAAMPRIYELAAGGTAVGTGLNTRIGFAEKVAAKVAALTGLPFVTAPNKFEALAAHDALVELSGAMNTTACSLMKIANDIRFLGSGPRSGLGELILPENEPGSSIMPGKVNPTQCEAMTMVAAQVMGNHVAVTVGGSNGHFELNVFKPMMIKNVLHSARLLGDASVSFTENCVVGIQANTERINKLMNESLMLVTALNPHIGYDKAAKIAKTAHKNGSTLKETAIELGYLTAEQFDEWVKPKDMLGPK
B2AR arrestin ag = ADRB2 beta-arrestin recruitment; HTLA Tango cells, beta-arrestin recruitment, luciferase luminescence, 18 h; Potency, µM (titrated, usually from 46.1 µM), usual class: activators; 44,000 tested, under 10 active
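Receptor–beta-arrestin recruitment read by tTA-responsive luciferase: compound titrations (up to 46 µM) incubated 18 h with Tango cells, then luminescent substrate 15 min at room temperature. Concentration-response fits classified by r2, efficacy and activity.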
Large screens that a line does not name were inactive; ! = not confirmed by another sample. Rows were chosen to be rich in hits. Some 2.8% of all compounds tested hit in one or more screens of this group. Unless noted, calls follow the shape of the dose curve; as a rule, active = well fitted curve in the direction sought with a large enough effect; inconclusive = small, poorly fitted or top-dose-only effect, or another doubt; inactive = no such curve, though single readings can be large; an effect the other way counts as inactive or inconclusive.

Cn1c(=O)n(-c2ccc(C(C)(C)C#N)cc2)c2c3cc(C#Cc4cccnc4)ccc3ncc21	none (no result: GALC G270D up, GPR32 ag, B2AR arrestin ag)
COc1ccc(NC(=O)c2ccc(NC(=O)CCS(=O)(=O)c3cccs3)cc2)cc1Cl	GPR32 ag inconclusive
COC(=O)c1cc2sc(Cl)cc2n1CC(=O)Nc1cc(OC)cc(OC)c1	GPR32 ag 89
Cc1ccccc1OCc1cc(=O)n2c(-c3ccccc3)csc2n1	none
O=C(NCCc1csc2nc(-c3ccccc3F)nn12)c1ccccc1C(F)(F)F	none
Clc1ccc(-c2noc3ncnc(N4CCCCC4)c23)cc1	GPR32 ag 82.5
O[C@@H](CNC[C@H](O)[C@H]1CCc2cc(F)ccc2O1)[C@@H]1CCc2cc(F)ccc2O1	GPR32 ag 62 (no result: B2AR arrestin ag)
COc1cccc(C(=O)NCCc2csc3nc(-c4ccccc4F)nn23)c1OC	GPR32 ag 68
O=C(/C=C/c1cccnc1)c1ccncc1	none (no result: GALC G270D up, GPR32 ag, B2AR arrestin ag)
O=C(CSc1nc2c(c(=O)n1-c1ccccc1)SCC2)Nc1ccc(-c2ccccc2)cn1	none (no result: GALC G270D up, GPR32 ag, B2AR arrestin ag)
COc1cc(C2c3c(-c4cc(C)ccc4O)n[nH]c3C(=O)N2CCCO)ccc1OCCC(C)C (stereo not drawn)	GPR32 ag 102
CC(C)(C)NS(=O)(=O)c1cncc(-c2cc(F)c3nc(N)nn3c2)c1	none (no result: GALC G270D up, GPR32 ag, B2AR arrestin ag)
COc1cc(C2Nc3ccccc3-c3nnc(SCc4ccc(Cl)cc4)nc3O2)ccc1OCC(=O)O (stereo not drawn)	GPR32 ag inconclusive
COC[C@H](C)Oc1cc(O[C@@H](C)Cc2ccccc2)cc(C(=O)Nc2ccc(C(=O)O)cn2)c1	none (no result: GALC G270D up, GPR32 ag, B2AR arrestin ag)
CC1=C(C)C(=O)C(CCCCC#CCCCC#CCO)=C(C)C1=O	FH mod 28µM (no result: B2AR arrestin ag)
CC1CCN(C(=O)CSc2nnc(-c3ccccc3)o2)CC1	none
CC(=O)c1ccc(N2CCN(C(=O)C3CCCN(S(=O)(=O)c4ccc(Br)s4)C3)CC2)cc1 (stereo not drawn)	none
CC(C)C1=CC2=CCC3[C@](C)(CCC[C@@]3(C)C(=O)O)C2CC1O (stereo partly drawn)	none (no result: GALC G270D up, GPR32 ag, B2AR arrestin ag)
CC(=O)c1cc(-c2ccccc2)n(CC(=O)NCc2ccccc2C)c1C	GPR32 ag 80 (no result: GALC G270D up, FH mod)
CC(=O)O[C@H]1C[C@@H](O)C(C)(C)C2C[C@@H](OC(C)=O)[C@@]3(C)C4=CCC(C(CO)CC(O)C5OC5(C)C)[C@]4(C)CCC3[C@]21C (stereo partly drawn)	none (no result: GALC G270D up, GPR32 ag, B2AR arrestin ag)
CSc1nn(Cc2cccc(Cl)c2)c(N(C(C)=O)C(C)=O)c1S(=O)(=O)c1ccccc1	GPR32 ag 76
CCN(CC)CCCNC(=O)c1ccc2c(c1)NC(=O)C(CS(=O)(=O)Cc1cccc(Br)c1)N2 (stereo not drawn)	GALC G270D up 35µM
Cc1ccc(NC(=O)/C(C#N)=C/c2cc(C)n(-c3ccc(Br)cc3)c2C)cc1C	GPR32 ag 63
Cc1ccc(NC(=O)Nc2cc(C(F)(F)F)ccc2F)cc1Nc1ccc2c(c1)NC(=O)/C2=C\c1ccc[nH]1	none (no result: GALC G270D up, GPR32 ag, B2AR arrestin ag)
O=C(NCCc1csc2nc(-c3ccccc3F)nn12)c1ccco1	none
CCN(CC)CCOc1ccc(Cc2ccccc2)cc1	none (no result: B2AR arrestin ag)
COc1ccc(N2CCN(CC(O)COc3ccc(C)cc3C)CC2)cc1 (stereo not drawn)	GPR32 ag 67
COc1ccc(C(=O)NCC(c2cccs2)S(=O)(=O)c2ccc(F)c(C)c2)cc1 (stereo not drawn)	GPR32 ag 66
COc1ccccc1-c1cc(C(F)(F)F)nc(S(=O)(=O)CCCC(=O)Nc2ccc(F)c(Cl)c2)n1	none
CCCNCC(O)COc1ccccc1C(=O)CCc1ccccc1 (stereo not drawn)	GPR32 ag 87! (no result: B2AR arrestin ag)
CC(=O)O[C@@H]1C[C@@]23C[C@@]24CC[C@H](O[C@@H]2OC[C@H](O)[C@H](O)[C@H]2O)C(C)(C)[C@@H]4CC[C@H]3[C@]2(C)[C@@H](O)C34O[C@H](C[C@@H](C)[C@@H]3[C@@]12C)[C@@H](C(C)(C)O)O4	none (no result: GALC G270D up, GPR32 ag, B2AR arrestin ag)
COc1ccc(CCNc2ncnc3c2cnn3-c2cccc(Cl)c2)cc1	GPR32 ag 114
COc1ccc(S(=O)(=O)Nc2ccc3oc4c(c3c2)C(=O)CC(C)(C)C4)cc1	GPR32 ag 64
N#Cc1ccc(C2CCCc3cncn32)cc1 (stereo not drawn)	none (no result: GALC G270D up, GPR32 ag, B2AR arrestin ag)
